Compound activity deposited in PubChem BioAssay by Sanford-Burnham Center for Chemical Genomics.
Most compounds without a hit are left out; they make up all but 1.8% or so of the library.
p-CIP stab down: p/CIP protein destabilization; AID 1984; decrease of EGFP signal, % at 10 µM; Q05BA5; hit rate 0.01% among 290,000; F442A p/CIP-EGFP cells, EGFP fluorescence, 16 h;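 active = EGFP signal decrease of at least 30% at 10 µM or well 3 SD below plate mean, unless failing retest; inactive = the rest, including hits failing retest or dose response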
PHOSPHO1 block: blocks human PHOSPHO1 phosphatase activity; Q8TCT1; recombinant PHOSPHO1, absorbance phosphatase assay; inhibition, % at 13.3 µM; hit rate 1.1% among 290,000; AID 1565; in the data active = inhibition above about 60%
Target sequence (Q8TCT1 whole entry, looked up): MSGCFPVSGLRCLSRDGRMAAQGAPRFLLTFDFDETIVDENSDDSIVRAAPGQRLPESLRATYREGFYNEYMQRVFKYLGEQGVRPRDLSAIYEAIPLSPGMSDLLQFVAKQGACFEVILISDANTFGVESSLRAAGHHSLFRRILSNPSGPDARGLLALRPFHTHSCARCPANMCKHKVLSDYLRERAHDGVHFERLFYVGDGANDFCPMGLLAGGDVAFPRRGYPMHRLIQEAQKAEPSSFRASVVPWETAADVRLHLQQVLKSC
SUMO HTRF inh: blocks human SUMOylation mediated by UBC9. HTRF SUMOylation assay, SAE1/SAE2 + UBC9, in vitro. inhibition, % at 35 µM. hit rate 0.36% among 290,000. AID 2006; in the data active = inhibition above about 50%, passing the limit was not always enough
Target sequence (P63279 whole entry, looked up): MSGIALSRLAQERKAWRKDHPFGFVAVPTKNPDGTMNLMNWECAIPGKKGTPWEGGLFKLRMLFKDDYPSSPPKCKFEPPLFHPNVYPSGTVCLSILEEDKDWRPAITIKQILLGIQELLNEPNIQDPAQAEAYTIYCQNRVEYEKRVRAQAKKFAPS
NadD inh: NadD (S. aureus) enzyme inhibition. AID 602399. purified NadD enzyme, colorimetric absorbance read-out. inhibition, % at 20 µM. hit rate 0.78% among 360,000; in the data active = inhibition above about 26%
NadD conf: NadD (S. aureus) inhibition, single concentration confirmation; shares compounds with NadD inh; purified S. aureus NadD, colorimetric enzyme assay; inhibition, % at 20 µM; hit rate 13% among 2,000; in the data active = inhibition mostly above about 42%, no sharp cut-off; inactive = mostly below about 42%
Numbers stand for hits; – = inactive; ? = inconclusive; · = no result shown.

SMILES	p-CIP stab down	PHOSPHO1 block	SUMO HTRF inh	NadD inh	NadD conf
CC(C)n1cc(/C=N\NC(=O)c2cc3c(ccc4ccccc43)o2)c2ccccc21	–	–	–	32.9	–
CC(C)C[C@H]1CNC(=S)N1C[C@H]1CCCN1C[C@H](Cc1ccc(O)cc1)N1C[C@H](Cc2ccc(O)cc2)N(CC2CCCCCC2)C1=S	·	·	·	44.4	–
COc1ccc2[nH]c3c(=O)n(CCCC(=O)NC4CCC(C)CC4)c(=S)[nH]c3c2c1 (centres undefined)	–	–	·	–	·
Cc1nc2c(OCc3cccc(Cl)c3)cccn2c1N(C)Cc1cccs1	·	·	·	–	·
CC(OC(=O)c1ccc(Cl)c([N+](=O)[O-])c1)C(=O)N1CCN(Cc2ccccc2)CC1 (centres undefined)	·	·	·	–	·
Cc1ccc(NC(=O)c2sc3nc4c(c(-c5ccco5)c3c2N)CCC4)cc1	–	–	–	31	–
CC(=O)Nc1ccc(NC(=O)CC2Nc3cccc4cccc(c34)NC2=O)cc1 (centres undefined)	–	–	?	–	·
Cc1cc2cc(CNC(=O)Nc3ccccc3)ccc2[nH]1	–	–	–	49.2	–
CCCCOc1ccc(C(=O)OCC(=O)N2CCOCC2)cc1	–	–	–	–	·
COc1ccc(/C=N/NC(=O)c2nc(-c3ccccc3)cc(-c3ccccc3)n2)cc1	–	–	–	39	–
CCOC(=O)C1CCN(CC(=O)Nc2cc(S(=O)(=O)N3CCOCC3)ccc2C)CC1	–	–	–	–	·
O=C(Nc1ncc(Cc2ccccc2Cl)s1)c1ccc(-c2cccc([N+](=O)[O-])c2)o1	–	–	–	36.0	–
COc1cc(NS(=O)(=O)c2ccc(NC(=S)NC(=O)c3sc4cc(F)ccc4c3Cl)cc2)nc(OC)n1	–	–	–	35	–
Cc1cccc(NC(=O)CSc2cc(C)c(C#N)c3nc4ccccc4n23)c1	–	–	–	43	–
CC1(Cc2ccc(OC(F)(F)F)cc2)C(=O)Nc2c(Cl)ccc(Cl)c21 (centres undefined)	·	·	·	–	·
O=C(COC(=O)c1ccc(Br)o1)Nc1nc2c(F)c(F)c(F)cc2s1	–	–	–	34.4	–
COc1ccc(CC(=O)Nc2cccc3ccccc23)cc1OC	–	–	–	–	·
Cc1ccccc1-n1c(SCC(=O)c2c(N)n(C)c(=O)n(C)c2=O)nnc1-c1cccnc1	–	–	–	–	·
COC(=O)c1ccc(CSc2ccc3nnc(-c4ccc(F)cc4)n3n2)o1	–	–	–	–	·
CCN1C(=O)N/C(=C/c2ccc(C)o2)C1=O	–	–	–	–	·
CCOC(=O)CCCCCC(=O)Nc1ccc2c(c1)C(=O)N([C@H](C)CO)C[C@H](C)[C@H](CN(C)C(=O)C1CCCCC1)OCCCC[C@@H](C)O2	·	·	·	–	·
Cc1nc(SCc2nc3cc(Cl)c(F)cc3[nH]2)c2oc3ccccc3c2n1	·	·	·	37	–
Oc1ccc(C[C@H]2CNC(=S)N2C[C@H]2CCCN2C[C@H](Cc2ccccc2)N2C[C@H](Cc3ccccc3)N(CC3CCCCC3)C2=S)cc1	·	·	·	38.6	–
CCOC(=O)c1sc2nc3c(SCC(=O)O)cc(C(=O)c4cc(F)ccc4O)cn3c(=O)c2c1C	–	–	–	33.3	–
COc1ccccc1CNC(=O)CSc1n[nH]c(N)n1	–	–	–	–	·
SMILES	p-CIP stab down	PHOSPHO1 block	SUMO HTRF inh	NadD inh	NadD conf
Cc1ccc(C)c(NC(=O)C(OC(=O)c2ccc(NC(=O)CC#N)cc2)c2ccccc2)c1 (centres undefined)	·	·	·	37	53
COc1ccc(Br)cc1/C=N/n1c(COc2ccccc2)n[nH]c1=S	–	–	–	–	·
Cc1ccc(C(CC(=O)N2CCOCC2)c2ccco2)cc1 (centres undefined)	–	–	–	–	·
O=C(NCc1n[nH]c(=S)n1-c1ccc(Cl)c(Cl)c1)c1ccc(S(=O)(=O)N2CCCCC2)cc1	–	–	–	–	·
Cc1ccc2c(=O)n3c(nc2c1)C(Cc1ccc(O)cc1)NC(=O)c1cccnc1-3 (centres undefined)	·	·	·	–	·
CN(C)NC(=S)Nc1ccc2nc(-c3ccccn3)c(-c3ccccn3)nc2c1	–	–	–	–	·
COc1cc(/C=C2/C(=O)N(c3ccc(C)c(C)c3)N=C2C)cc([N+](=O)[O-])c1O	–	–	–	–	·
CC1CCN(S(=O)(=O)c2cccc(-c3cn4cc(Cl)ccc4n3)c2)CC1	–	–	–	–	·
O=C(OCc1ccccc1)N1CCC2CC1c1ccc(N3CCN(Cc4ccc5c(c4)OCO5)CC3)cc12 (centres undefined)	·	·	·	–	·
Cc1cc(-n2c(SCC(=O)Nc3ccc(Br)cc3)nc3n[nH]c(C)c3c2=N)ccc1Cl	–	–	–	31.8	–
CCCCNC(=O)C1(C)CCC(=O)N1c1cc(C(C)(C)C)nn1C (centres undefined)	·	·	·	–	·
CCCCNc1c(CC(C)C)nc2nc(C)cc(C)n12	·	·	·	–	·
CCOc1ccc(CCN2C(=S)N([C@@H](CC(C)C)CN3CCC[C@@H]3CN3C(=S)NC[C@@H]3CC(C)C)C[C@@H]2Cc2ccc(O)cc2)cc1	·	·	·	–	·
Cc1c2cnn(CC(=O)Nc3c(F)c(F)cc(F)c3F)c(=O)c2c(C)n1Cc1ccccc1F	–	–	62.0	31.7	–
CCCc1cc2c(=O)c(-c3nc4ccccc4s3)c(COCC(=O)O)oc2cc1O	–	–	–	30	–
CCn1cc(/C=N/NC(=O)c2cc3c(ccc4ccccc43)o2)c2ccccc21	–	–	–	35.5	48.5
CCCOc1ccc(C2C(C(=O)c3ccco3)=C(O)C(=O)N2CCCn2ccnc2)cc1OC (centres undefined)	·	·	·	–	·
CC(C)C[C@@H](CNCC(=O)[C@H](Cc1c[nH]c2ccccc12)NC(=O)c1[nH]cnc1C(=O)N[C@H](CN)CC(C)C)NC(=O)c1nc[nH]c1C(=O)N[C@@H](CC(=O)O)C(=O)O	·	·	·	31	–
COc1ccc(-c2c(C#N)c(SCC(N)=O)nc3c2CCCC3)cc1	–	–	–	–	·
O=C(O)CSc1cc(C(=O)c2ccccc2O)cn2c(=O)c3c(-c4ccccc4)csc3nc12	–	–	–	38.0	57.2
C=C(CN(C)C)C(=O)c1cc(C)ccc1C	·	·	·	31.6	–
COc1cccc(N(C(=O)Cn2nnc(-c3cccs3)n2)C(C(=O)NC2CCCCC2)c2ccncc2)c1 (centres undefined)	–	–	–	33	–
O=C(c1nn2c(C(F)(F)F)cc(-c3ccco3)nc2c1Br)N1CCCc2ccccc21	–	–	–	31	–
CCC(Sc1nc2ccccc2o1)C(=O)O (centres undefined)	–	–	–	–	·
Cc1ccc(-n2c(C)cc(/C=N/NC(=O)c3ccncc3)c2C)cc1	–	–	–	–	·
